Data: PubChem BioAssay (NCI)
Compounds without any hit were thinned out: in the full panel of roughly 79,000, 15% have a hit. Activity calls are given as the source filed them. No stated cut-off is given here; in the data, active means growth inhibition above about 70%; inactive means the rest.

What was measured:
[1] = NCI Yeast Anticancer Drug Screen. Data for the rad52 strain (AID 147);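 further: 0% = growth of vehicle-treated control cultures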; settings: S. cerevisiae rad52 mutant growth inhibition, active compounds read high
Summary of the method: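 Screen used a yeast mutant impaired in DNA repair. After compound exposure, growth was measured. Values reflect inhibition compared with vehicle-treated cells.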

[2] = NCI Yeast Anticancer Drug Screen. Data for the wt1 strain (AID 149);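 further: 0% = growth of vehicle-treated wt1 cultures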; settings: S. cerevisiae wt1 strain (SPY 50644) growth inhibition, active compounds read high
Summary of the method: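 Measured: growth of wt1 yeast under compound versus vehicle treatment, reported as inhibition.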

[3] = NCI Yeast Anticancer Drug Screen. Data for the rad50EPP+ strain (AID 151);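 further: 0% = growth of vehicle-treated control cultures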; settings: S. cerevisiae rad50 mutant strain, active compounds read high
Summary of the method: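 Exposing the rad50EPP+ strain to each compound, growth was compared with vehicle-only cultures to give inhibition.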

[4] = NCI Yeast Anticancer Drug Screen. Data for the rad50 strain (AID 155);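 further: 0% = growth of vehicle-only cultures of the same strain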; settings: S. cerevisiae rad50 strain growth inhibition, active compounds read high
Summary of the method: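 Growth of the mutant yeast was measured after compound exposure and referenced to vehicle-treated cultures.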

[5] = NCI Yeast Anticancer Drug Screen. Data for the mec2-1 strain (AID 157); settings: S. cerevisiae mec2-1 strain, active compounds read high
Summary of the method: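 Readout is yeast growth inhibition, normalised to vehicle-treated controls, in the mec2-1 strain exposed to compound.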

[6] = NCI Yeast Anticancer Drug Screen. Data for the rad14 strain (AID 159);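 further: 0% = growth of vehicle-treated control cultures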; settings: S. cerevisiae rad14 strain growth inhibition, active compounds read high
Summary of the method: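 Here, inhibition of yeast growth was measured after compound exposure, using a strain with a genetic defect in DNA damage repair and vehicle-treated cultures as the reference.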

[7] = NCI Yeast Anticancer Drug Screen. Data for the sgs1 mgt1 strain (AID 161);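 further: 0% = growth of cultures given vehicle only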; settings: S. cerevisiae sgs1 mgt1 strain, active compounds read high
Summary of the method: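 Percent growth inhibition was derived by comparing compound-exposed mutant yeast with vehicle-exposed cultures. The strain carries alterations in DNA damage repair.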

[8] = NCI Yeast Anticancer Drug Screen. Data for the CLN2oe strain (AID 163);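 further: 0% = growth of vehicle-only control cultures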; settings: S. cerevisiae CLN2oe strain, active compounds read high
Summary of the method: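 Values reflect how much compound exposure reduced yeast growth, referenced to vehicle-exposed cells. Assay organism is a strain with a defined genetic change affecting cell-cycle control.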

[9] = NCI Yeast Anticancer Drug Screen. Data for the bub3 strain (AID 167); settings: S. cerevisiae bub3 mutant strain, active compounds read high
Summary of the method: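 Whole-cell yeast assay. The mutant strain was incubated with compounds, and growth inhibition was determined by comparison with vehicle-treated cells.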

[10] = NCI Yeast Anticancer Drug Screen. Data for the wt2 strain (AID 169);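 further: 0% = growth of vehicle-treated yeast cultures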; settings: S. cerevisiae wt2 strain growth inhibition, active compounds read high
Summary of the method: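 Values express reduction in yeast growth under compound treatment, referenced to vehicle-treated cells.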

[11] = NCI Yeast Anticancer Drug Screen. Data for the mlh1 strain (AID 171);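 further: 0% = growth of vehicle-treated control cultures of the same strain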; settings: S. cerevisiae mlh1 strain growth inhibition, active compounds read high
Summary of the method: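 Steps: expose the defined-mutant yeast strain to compound; expose a parallel culture to vehicle; measure growth; express compound effect as inhibition relative to the vehicle culture.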

[12] = NCI Yeast Anticancer Drug Screen. Data for the sgs1 strain (AID 173);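 further: 0% = growth of vehicle-only control cultures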; settings: S. cerevisiae sgs1 mutant, active compounds read high
Summary of the method: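 Treat defined-mutant yeast with compound; measure growth; calculate inhibition relative to vehicle-treated cells.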

[13] = NCI Yeast Anticancer Drug Screen. Data for the mlh1 rad18 strain (AID 175); settings: S. cerevisiae mlh1 rad18 strain growth inhibition, active compounds read high
Summary of the method: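 Test agents were incubated with a yeast strain of defined genotype (DNA damage repair defect). Inhibition of growth was derived by comparison with vehicle-exposed cultures.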

[14] = NCI Yeast Anticancer Drug Screen. Data for the rad18 strain (AID 177); settings: S. cerevisiae rad18 mutant growth inhibition, active compounds read high
Summary of the method: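 A genetically defined yeast mutant impaired in DNA damage repair was treated with test compounds, then its growth was measured against cultures receiving vehicle alone.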

[15] = NCI Yeast Anticancer Drug Screen. Data for the cln2 rad14 strain (AID 165);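 further: 0% = growth equal to vehicle treated cultures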; settings: S. cerevisiae cln2 rad14 strain, active compounds read high
Summary of the method: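 Relative to vehicle controls, growth inhibition of compound-treated cln2 rad14 yeast was recorded.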

[16] = at 5.0 µM (retest, dose inferred, filed as 0.5)
[17] = at 50.0 µM (retest, dose inferred, filed as 5.0)

Measured: growth inhibition

CCC(=O)N(c1ccccc1)C(C)CN1CCC(O)(c2cccc(C(F)(F)F)c2)CC1 (stereo not given)
active: [1]; at 100.0 µM 83% | [4]; at 100.0 µM 76% | [6]; at 100.0 µM 97% | [8]; at 100.0 µM 73% | [9]; at 100.0 µM 89% | [10]; at 100.0 µM 96% | [11]; at 100.0 µM 91% | [12]; at 100.0 µM 94%
inactive: [1]; at 1.2 µM 0% | [1]; at 3.7 µM 4% | [1]; at 11.0 µM 13% | [1]; at 33.0 µM 27% | [2]; at 1.2 µM 2% | [2]; at 3.7 µM 6% | [2]; at 11.0 µM 11% | [2]; at 33.0 µM 22% | [2]; at 100.0 µM 46% | [3]; at 1.2 µM -3% | [3]; at 3.7 µM -3% | [3]; at 11.0 µM -1% | [3]; at 33.0 µM -2% | [3]; at 100.0 µM -1% | [4]; at 1.2 µM -2% | [4]; at 3.7 µM -7% | [4]; [16] 21% | [4]; at 11.0 µM 3% | [4]; at 33.0 µM 26% | [4]; [17] 4% | [4]; at 50.0 µM 62.3% | [5]; at 1.2 µM 0% | [5]; at 3.7 µM 7% | [5]; [16] -2% | [5]; at 11.0 µM 17% | [5]; at 33.0 µM 23% | [5]; [17] 10% | [5]; at 50.0 µM 10.2% | [5]; at 100.0 µM 57% | [6]; at 1.2 µM 6% | [6]; at 3.7 µM 18% | [6]; at 11.0 µM 48% | [6]; at 33.0 µM 68% | [7]; [16] -4% | [7]; [17] 41% | [7]; at 50.0 µM 68.2% | [8]; at 1.2 µM 2% | [8]; at 3.7 µM 1% | [8]; at 11.0 µM 13% | [8]; at 33.0 µM 41% | [9]; at 1.2 µM 1% | [9]; at 3.7 µM 3% | [9]; [16] 4% | [9]; at 11.0 µM 17% | [9]; at 33.0 µM 49% | [9]; [17] 51% | [9]; at 50.0 µM 65.2% | [10]; at 1.2 µM 0% | [10]; at 3.7 µM 5% | [10]; at 11.0 µM 16% | [10]; at 33.0 µM 44% | [11]; at 1.2 µM 2% | [11]; at 3.7 µM 6% | [11]; at 11.0 µM 17% | [11]; at 33.0 µM 44% | [12]; at 1.2 µM 2% | [12]; at 3.7 µM 10% | [12]; at 11.0 µM 20% | [12]; at 33.0 µM 60% | [13]; [16] -3% | [13]; [17] 37% | [13]; at 50.0 µM 38.9% | [14]; at 1.2 µM 3% | [14]; at 3.7 µM 9% | [14]; at 11.0 µM 25% | [14]; at 33.0 µM 31% | [14]; at 100.0 µM 69%

O=Nn1c2ccccc2c2cc([N+](=O)[O-])ccc21
inactive: [1]; at 1.2 µM -6% | [1]; at 3.7 µM 11% | [1]; at 11.0 µM 51% | [2]; at 1.2 µM -27% | [2]; at 3.7 µM -23% | [2]; at 11.0 µM -14% | [2]; at 33.0 µM 49% | [3]; at 1.2 µM 8% | [3]; at 3.7 µM 15% | [3]; at 11.0 µM 27% | [3]; at 33.0 µM 66% | [4]; at 1.2 µM 15% | [4]; at 3.7 µM 24% | [4]; [16] 47% | [4]; at 11.0 µM 53% | [5]; at 1.2 µM -16% | [5]; at 3.7 µM -1% | [5]; [16] 51% | [5]; at 11.0 µM 11% | [5]; at 33.0 µM 59% | [6]; at 1.2 µM -19% | [6]; at 3.7 µM -5% | [6]; at 11.0 µM 1% | [6]; at 33.0 µM 61% | [7]; [16] -26% | [7]; [17] 27% | [15]; [16] 35% | [15]; [17] 62% | [10]; at 1.2 µM -28% | [10]; at 3.7 µM -22% | [10]; at 11.0 µM 8% | [10]; at 33.0 µM 59% | [11]; at 1.2 µM -35% | [11]; at 3.7 µM -29% | [11]; at 11.0 µM -3% | [11]; at 33.0 µM 48% | [12]; at 1.2 µM -8% | [12]; at 3.7 µM -14% | [12]; at 11.0 µM -1% | [12]; at 33.0 µM 65% | [13]; [16] 39% | [14]; at 1.2 µM -10% | [14]; at 3.7 µM -6% | [14]; at 11.0 µM 37%
active: [1]; at 33.0 µM 88% | [1]; at 100.0 µM 95% | [2]; at 100.0 µM 92% | [3]; at 100.0 µM 85% | [4]; at 33.0 µM 89% | [4]; [17] 92% | [4]; at 50.0 µM 81.9% | [4]; at 100.0 µM 93% | [5]; [17] 91% | [5]; at 50.0 µM 75.8% | [5]; at 100.0 µM 93% | [6]; at 100.0 µM 93% | [7]; at 50.0 µM 84.5% | [15]; at 50.0 µM 72.9% | [10]; at 100.0 µM 91% | [11]; at 100.0 µM 89% | [12]; at 100.0 µM 92% | [13]; [17] 97% | [13]; at 50.0 µM 80% | [14]; at 33.0 µM 84% | [14]; at 100.0 µM 93%

CCC(NC(C)c1ccccc1)C(=O)c1ccc(OCc2ccccc2)c(OCc2ccccc2)c1 (stereo not given)
active: [5]; [17] 97%
inactive: [1]; at 1.2 µM 0% | [1]; at 3.7 µM 7% | [1]; at 11.0 µM 0% | [1]; at 33.0 µM 6% | [1]; at 100.0 µM -18% | [2]; at 1.2 µM 22% | [2]; at 3.7 µM 18% | [2]; at 11.0 µM 6% | [2]; at 33.0 µM 2% | [2]; at 100.0 µM -15% | [3]; at 1.2 µM 8% | [3]; at 3.7 µM 7% | [3]; at 11.0 µM 10% | [3]; at 33.0 µM 24% | [3]; at 100.0 µM 43% | [4]; at 1.2 µM -8% | [4]; at 3.7 µM 9% | [4]; [16] 11% | [4]; at 11.0 µM 22% | [4]; at 33.0 µM 14% | [4]; [17] 38% | [4]; at 50.0 µM -12.7% | [4]; at 100.0 µM 1% | [5]; at 1.2 µM 39% | [5]; at 3.7 µM 23% | [5]; [16] 9% | [5]; at 11.0 µM 35% | [5]; at 33.0 µM 31% | [5]; at 50.0 µM 15.3% | [5]; at 100.0 µM 30% | [6]; at 1.2 µM -1% | [6]; at 3.7 µM 3% | [6]; at 11.0 µM 3% | [6]; at 33.0 µM 3% | [6]; at 100.0 µM -12% | [7]; [16] -21% | [7]; [17] 15% | [7]; at 50.0 µM 28.2% | [8]; at 1.2 µM -4% | [8]; at 3.7 µM -3% | [8]; at 11.0 µM -14% | [8]; at 33.0 µM -16% | [8]; at 100.0 µM -29% | [9]; at 1.2 µM -47% | [9]; at 3.7 µM -38% | [9]; [16] -7% | [9]; at 11.0 µM -48% | [9]; at 33.0 µM -67% | [9]; [17] 1% | [9]; at 50.0 µM 22.8% | [9]; at 100.0 µM -81% | [10]; at 1.2 µM -12% | [10]; at 3.7 µM -12% | [10]; at 11.0 µM -13% | [10]; at 33.0 µM -7% | [10]; at 100.0 µM -6% | [11]; at 1.2 µM 5% | [11]; at 3.7 µM -6% | [11]; at 11.0 µM 3%
